Laboratory results as given in PubChem BioAssay (EPA / NIEHS).
Several values for one entry are separate records, joined by “and”; a condition that tells them apart may be missing. Equal values may be shown once. Activity calls are given as the source filed them. The calls were made as follows: active = hit-call score of the fitted dose curve at least 0.9, where 1 is the maximum; inactive = score below 0.9.

read-out: Matrix Metallopeptidase 9 (MMP9), MMP9 (gene 4318); test: BSK_BE3C_MMP9: BioMAP Diversity Plus: BE3C Assay for Matrix Metallopeptidase 9 (MMP9) Biomarker Activity (AID 2284283); details: primary human bronchial epithelial cells
Protocol: BSK_BE3C is a cell-based, multiplexed-readout assay that uses bronchial epithelial cell, a human lung primary cell, with measurements taken at 24 hours after chemical dosing in a 96-well plate.BSK_BE3C_MMP9 is an assay component measured in the BSK_BE3C assay. It measures MMP-9 antibody related to regulation of gene expression using ELISA technology.Data from the assay component BSK_BE3C_MMP9 was analyzed at the endpoint, BSK_BE3C_MMP9, in the positive analysis fitting direction relative to DMSO as the negative control and baseline of activity. Using a type of binding reporter, gain or loss-of-signal activity can be used to understand protein changes. To generalize the intended target to other relatable targets, this assay endpoint is annotated to the 'protease' intended target family, where the subfamily is 'matrix metalloproteinase'.
The levels of cell surface (or secreted, indicated by the prefix "s") biomarker endpoints were measured by ELISA. Overt cytotoxicity to cells in confluent adherent cultures (all systems other than the BT system) was assessed by measuring total protein levels using sulforhodamine B (SRB) staining in parallel cultures at the time of biomarker measurements, indicated as SRB endpoints. For proliferation assays for adherent cell types, individual cell types are cultured at sub-confluence and relative cell numbers quantified by SRB staining at time points optimized for each system (48 h: 3C and CASM3C systems; 72 h: BT and HDF3CGF systems; 96 h: SAg system). SRB was performed by staining cells with 0.1% SRB after fixation with 10% TCA and reading wells at 560 nm.Viability and proliferation of PBMC (T cells) was quantified by Alamar Blue reduction for the SAg and BT systems. For PBMC viability (referred to as PBMC Cytotoxicity within the assay endpoint names), cells were plated (75,000/well in a 96-well plate) and then chemical samples added for 1 h before addition of activators, SEB and TSST-1 (20 ng/mL final concentration each). Cells were incubated for 90 h. Then, Alamar Blue (20 uL/well) (Invitrogen, Cat DAL1100) was added for 6 h, and the plates were read with a fluorescence microplate reader at 546/580 nm (excitation/emission). For PBMC proliferation, cells were plated and activated as above but incubated for only 16 h prior to addition of Alamar Blue. Plates were read after 6 h.

| SMILES | AC50 | outcome |
| --- | --- | --- |
| OCC(F)(F)C(F)(F)C(F)(F)C(F)(F)C(F)(F)C(F)(F)C(F)(F)C(F)(F)C(F)(F)C(F)(F)C(F)(F)F | 229 nM (active) and 222 nM (active) | – |
| CN(Cc1cnc2nc(N)nc(N)c2n1)c1ccc(C(=O)N[C@@H](CCC(=O)O)C(=O)O)cc1 | – | inactive |
| C=CC(=O)OCCC(F)(F)C(F)(F)C(F)(F)C(F)(F)C(F)(F)C(F)(F)C(F)(F)C(F)(F)F | – | inactive |
| O=C(O)C(F)(F)OC(F)(F)C(F)(F)OC(F)(F)C(F)(F)OC(F)(F)C(F)(F)C(F)(F)C(F)(F)F | 5.94 µM (active) and 4.69 µM (active) | – |
| O=S(=O)(O)C(F)(F)C(F)(F)C(F)(F)C(F)(F)C(F)(F)C(F)(F)C(F)(F)C(F)(F)C(F)(F)C(F)(F)F | 9.67 µM (active) and 13.3 µM (active) | – |
| O=C(CC(=O)C(F)(F)C(F)(F)C(F)(F)F)c1cccs1 | 18.5 µM (active) | – |
| O=P(O)(O)CCC(F)(F)C(F)(F)C(F)(F)C(F)(F)C(F)(F)C(F)(F)C(F)(F)C(F)(F)F | – | inactive |
| CN(CCO)S(=O)(=O)C(F)(F)C(F)(F)C(F)(F)C(F)(F)C(F)(F)C(F)(F)C(F)(F)C(F)(F)F | – | inactive |
| Oc1ccc(Cc2ccccc2O)cc1 | – | inactive |
| O=C(O)CCC(F)(F)C(F)(F)C(F)(F)C(F)(F)C(F)(F)F | – | inactive |
| O=C(O)CCC(F)(F)C(F)(F)C(F)(F)C(F)(F)C(F)(F)C(F)(F)F | – | inactive |
| CCCCCCCCCCCC | 9.27 µM (active) and 9.14 µM (active) | – |
| O=P(O)(O)CCC(F)(F)C(F)(F)C(F)(F)C(F)(F)C(F)(F)C(F)(F)F | – | inactive |
| O=C1NS(=O)(=O)c2ccccc21 | – | inactive |
| Oc1c(Cl)cc(Cl)cc1Sc1cc(Cl)cc(Cl)c1O | 2.09 µM (active) and 1.25 µM (active) | – |
